# The whole screen tested about 2,100 compounds, of which about 670 (32%) were called active. Not shown: some 50% with an inconclusive outcome. Some of the results follow. Values without a mark were called inactive. Calls follow the shape of the dose curve; as a rule, active = well fitted inhibition curve with a large enough effect; inconclusive = small, poorly fitted or top-dose-only effect; inactive = no such curve, though single readings can be large or run the other way.
# Assay: CMV-Luciferase Counterscreen for Inhibitors of ATXN expression; also: nearly all actives have a fitted effect of over 55% in size
# Settings: HEK-293 CMV-luciferase reporter, luminescence, 24 h; series mostly up to 57.5 µM
# % is scaled to controls: 0 for no effect and ±100 for the full control effect; potency is read from the fitted curve at half-maximal effect.
Structure (SMILES),Potency,"activity change, negative = inhibition"
COC(=O)C(Cc1ccc(O)cc1)NC(=O)C(C)Oc1ccccc1 (stereo not given),inactive,–
COc1cccc(/C=N/NC(=O)c2c(C)nc3ccc(Cl)cn23)c1O,1.41 µM (active),–
Oc1cccc(C(Nc2nccs2)c2ccc3cccnc3c2O)c1 (stereo not given),2.82 µM (active),–
O=C(CN1CCCC1)N/N=C/c1c(O)ccc2ccccc12,1.78 µM (active),–
CCOC(=O)Oc1c(OC)cc(C(=O)O[C@@H]2C[C@@H]3CN4CCc5c([nH]c6cc(OC)ccc56)[C@H]4C[C@@H]3[C@H](C(=O)OC)[C@H]2OC)cc1OC,28.2 µM (active),–
O=C(C1CCC(CNS(=O)(=O)c2cccc3nsnc23)CC1)N1CC=C(c2ccccc2)CC1 (stereo not given),3.16 µM (active),–
O=C(Nc1ccccc1N1CCN(C(=O)c2ccccc2)CC1)c1ccc(Br)o1,28.2 µM (active),–
Cc1c(C(=O)Nc2nonc2-c2ccc(F)cc2)oc2ccc(F)cc12,11.2 µM (active),–
OC(c1cc(-c2cccc(Cl)c2)nc2ccccc12)C1CCCCN1 (stereo not given),22.4 µM (active),–
COc1cc(N)ccc1Nc1c2ccccc2nc2ccccc12,25.1 µM (active),–
CC(C)(CO)NCc1c(OCc2ccc(Cl)cc2)ccc2ccccc12,inactive,–
COc1cccc(CNc2nc3cc(-c4ccc(C(=O)N5CCN(C)CC5)cc4)sc3c(=O)n2C)c1,12.6 µM (active),–
C=CCc1cccc(/C=N/NC(=O)CCC(=O)Nc2ccc(C)cc2)c1O,8.91 µM (active),–
Cc1cc(O)c(C(C)C)cc1N=Cc1ccc(N(C)C)cc1,–,0.592% [at 11.4 µM]
CCCNC(=O)c1ccc2c(=O)c(O)c(-c3cccc(Br)c3)[nH]c2c1,20 µM (active),–
CCOC(=O)c1c(NC(=O)COC(=O)c2ccccc2NC)sc(C(=O)N(C)C)c1C,–,-21.4% [at 11.4 µM]
OC(c1ccccc1)(c1nc(-c2ccc3ccccc3c2)cs1)C(F)(F)F (stereo not given),–,26.4% [at 11.4 µM]
Cc1ccc(/C=C2/SC(=S)N(CCCC(=O)Nc3cc([N+](=O)[O-])ccc3O)C2=O)cc1,28.2 µM (active),–
Cn1c(SCC(=O)N/N=C/c2ccc([N+](=O)[O-])s2)nnc1-c1ccc(Cl)cc1,15.8 µM (active),–
O=C(Nc1nc(-c2ccccn2)cs1)c1ccc(F)c(S(=O)(=O)N2CCOCC2)c1,1.78 µM (active),–
Cn1nnnc1Sc1ncnc2scc(-c3ccsc3)c12,11.2 µM (active),–
CN(C)CCCN(C(=O)c1ccc(S(=O)(=O)N(C)Cc2ccccc2)cc1)c1nc2c(F)cccc2s1,inactive,–

Structure (SMILES),Potency,"activity change, negative = inhibition"
CCOc1ccc(NCc2cccn2-c2nnc(N3CCC(C(=O)NCCCN4CC(C)CC(C)C4)CC3)s2)cc1 (stereo not given),–,-19.5% [at 11.4 µM]
Cc1ccc(-c2nc3cc(Br)cnc3nc2-c2ccc(C)cc2)cc1,–,-25.9% [at 11.4 µM]
CCn1cc(C(=O)NCc2ccccc2)c(=O)c2cc(F)c(N3CCN(C(=O)c4ccco4)CC3)cc21,25.1 µM (active),–
CC1CCCN(S(=O)(=O)c2ccc(C(=O)Nc3nnc(-c4ccccc4Cl)o3)cc2)C1 (stereo not given),1.26 µM (active),–
CCOC(=O)c1c(-c2ccccc2)oc2cc(CN(C)C)c(O)c(CN(C)C)c12,8.91 µM (active),–
Cc1cc(C)cc(NC(=O)CCC(=O)Nc2cc(C)on2)c1,–,165% [at 11.4 µM]
CCC(C)(C)c1ccc(Oc2ccc(N)cc2)cc1,2 µM (active),–
C=CCc1cccc(/C=N/NC(=O)CCCNc2ccc(C)cc2)c1O,15.8 µM (active),–
CC[C@]12c3[nH]c4ccc(Cl)cc4c3CCN1C(=O)[C@@H](CC(=O)NCC13CC4CC(CC(C4)C1)C3)C[C@@H]2C(=O)N1CCN(C(=O)C2CC2)CC1,14.1 µM (active),–
Cc1ccc(-c2nc3ccc(Cl)cn3c2CC(C)(C)C)cc1,–,-2.84% [at 11.4 µM]
Cn1c(SCC(=O)N/N=C/c2ccc([N+](=O)[O-])s2)nnc1-c1ccccc1,22.4 µM (active),–
CCCC(=O)NC(c1ccccc1)c1ccc2cccnc2c1O (stereo not given),2.24 µM (active),–
O=C(N/N=C/c1cc([N+](=O)[O-])ccc1O)c1cccc2cc[nH]c12,2.82 µM (active),–
Cc1ccc(/C=C2/SC(=S)N(CCCC(=O)Nc3ccc(O)cc3)C2=O)cc1,2 µM (active),–
CC(C)C[C@H](N)c1cn([C@@H](CCCCN)C(=O)N2CCNCC2)nn1,–,-7.7% [at 11.4 µM]
COc1cc(C=CC(=O)c2ccccc2)cc(OC)c1OC,inactive,–
N#Cc1c(N)n(C2OC(CO)C(O)C2O)c2ncnc(N)c12 (stereo not given),inactive,–
CCCCOc1ccc(C(=O)NNC(=O)c2cnccn2)cc1OC,10 µM (active),–
CCc1ccc(N2CC(C(=O)N/N=C/c3cc([N+](=O)[O-])ccc3O)CC2=O)cc1 (stereo not given),10 µM (active),–
CCCCCc1ccc(OCCCC[n+]2cccc(C)c2)c(CCCCC)c1,4.47 µM (active),–
CCn1cc(C(=O)NCc2cccc(F)c2)c(=O)c2cc(F)c(N3CCN(C(=O)c4ccco4)CC3)cc21,15.8 µM (active),–
CC(=O)Oc1ccc(N(C(C)=O)S(=O)(=O)c2ccc(C)cc2C)c2ccccc12,17.8 µM (active),–

Structure (SMILES),Potency,"activity change, negative = inhibition"
O=C(CSc1ccc2c(c1)OCCO2)Nc1ccc(Cl)cn1,inactive,–
O=C(CSc1n[nH]c(-c2ccccn2)n1)Nc1ccc(F)cc1,8.91 µM (active),–
NC(c1csc(Nc2nccc(C(F)(F)F)n2)n1)C1CCCCC1 (stereo not given),–,13.2% [at 11.4 µM]
Cn1c(NCCN2CCCC2)nc2cc(-c3ccsc3)sc2c1=O,inactive,–
Cc1ccc(C)c(N2CCN(C(=O)C34CC5CC(C3)CC(n3nnc(C)n3)(C5)C4)CC2)c1,11.2 µM (active),–
COc1ccc(-c2cnc3c(NC=O)cc(-c4ccccc4OC)cn23)cc1OC,inactive,–
O=C(CC1NCCc2ccccc21)Nc1ccc(Cl)cc1 (stereo not given),–,5.88% [at 11.4 µM]
CN(C)c1ccc2c(c1)OC(N)=C(C#N)C2c1cccc(F)c1 (stereo not given),inactive,–
CC(C)(C)OC(=O)N1CCC(c2c(C(=O)NCC3CCN(C4CCCC4)C3)cnn2-c2cccc(Cl)c2)CC1 (stereo not given),–,-22.1% [at 11.4 µM]
O=C(N/N=C/c1ccc(O)cc1O)c1ccc(CN2C(=O)c3cccc4cccc2c34)cc1,1.78 µM (active),–
COc1ccc(CCNC(=O)c2cc(-c3cc(C)cc(C)c3O)n[nH]2)cc1OC,20 µM (active),–
O=C(O)CCn1cc(/C=C/C(=O)c2ccc(Cl)cc2)c(-c2ccc(Br)cc2)n1,10 µM (active),–
Cc1ccccc1N=Nc1ccc(O)c2ncccc12,1.41 µM (active),–
Cc1cccc(N2CCN(C(=O)CC(NC(=O)c3ccccc3Cl)c3ccccc3)CC2)c1C (stereo not given),25.1 µM (active),–
NC(Cc1ccc(C(F)(F)F)cc1)c1csc(Nc2ccc(C(=O)NCc3ccco3)cn2)n1 (stereo not given),–,-23.4% [at 11.4 µM]
Cc1ccc(S(=O)(=O)Nc2ccc(O)c3cccnc23)cc1,28.2 µM (active),–
Cc1cc(C(=O)N/N=C/c2cc(Br)cc([N+](=O)[O-])c2O)c2ccccc2n1,3.55 µM (active),–
NC(Cc1ccccc1)c1csc(Nc2nccc(C(F)(F)F)n2)n1 (stereo not given),inactive,–
COc1ccc(N2C3=C(CC4=C2CC(C)(C)CC4=O)C(=O)CC(C)(C)C3)cc1,–,-2.52% [at 11.4 µM]
O=c1c2c(-c3ccccc3)csc2nc2c3ccccc3c(NCCN3CCOCC3)nn12,–,-12% [at 11.4 µM]
O=[N+]([O-])c1ccc(NC(c2ccccc2)c2ccc3cccnc3c2O)cc1 (stereo not given),2.51 µM (active),–
O=C(Nc1ccc(Oc2ccc(NC(=O)Nc3ccc([N+](=O)[O-])cc3)cc2)cc1)Nc1ccc([N+](=O)[O-])cc1,2.82 µM (active),–

Structure (SMILES),Potency,"activity change, negative = inhibition"
C=CCc1cccc(/C=N/NC(=O)c2ccccc2Br)c1O,10 µM (active),–
Nc1nc(N)c2cc(Sc3ccc4ccccc4c3)ccc2n1,10 µM (active),–
Cc1ccnc(NC(=S)N2CCN(c3cccc(C(F)(F)F)c3)CC2)c1,inactive,–
CCc1nc2ccc(C(=O)Nc3cc(-c4ccccc4)ccc3OC)cn2c1N(CC)CC(=O)N(C)C,31.6 µM (active),–
CC[n+]1c(/C=C/N(C)c2ccccc2)oc2ccc(F)cc21,15.8 µM (active),–
O=C(N/N=C/c1cc(Br)cc(Br)c1O)c1ccncc1,3.98 µM (active),–
CS(=O)(=O)N1CCC(Oc2cccc(C(=O)NCCCC3CCCC3)c2)CC1,14.1 µM (active),–
Cn1cccc1/C=N/N1CCN(Cc2ccccc2Cl)CC1,inactive,–
CN(Cc1cnc2nc(N)nc(N)c2n1)c1ccc(C(=O)N[C@@H](CCC(=O)O)C(=O)O)cc1,0.0063 µM (active),–
O=C(Nc1ccc(NC(=O)c2cccs2)cc1)c1ccc2c(c1)OCO2,–,-7.86% [at 11.4 µM]
CCN(CC)CCNc1ccnc2cc(Cl)ccc12,–,-15.4% [at 11.4 µM]
CCn1c(C)nc2cc(C(=O)N/N=C/c3cccc(OC)c3O)ccc21,2.51 µM (active),–
CSc1nc(-c2ccc(Cl)cc2)nc(N)c1C#N,–,-7.46% [at 11.4 µM]
CN(C)CCNC(=O)c1ccc(Cl)c2cc3ccccc3nc12,10 µM (active),–
Cc1cc(=O)[nH]c(N=N/C(=N/Nc2ccccc2C)c2ccccc2)n1,1.58 µM (active),–
CCCC(=O)NC(c1ccc(OC)c(OC)c1)c1cc(Cl)c2cccnc2c1O (stereo not given),4.47 µM (active),–
O=C(Nc1nc(-c2ccc(S(=O)(=O)N3CCOCC3)cc2)cs1)c1ccccc1,1.12 µM (active),–
Cc1cc(C)c2c(CC(=O)Nc3ccc(Cl)cn3)coc2c1,–,21.1% [at 11.4 µM]
Oc1ccc(C2CNCc3sccc32)cc1O (stereo not given),inactive,–
